{"source": "PubChem BioAssay", "data": [{"target": "Alpha-bungarotoxin (Bungarus multicinctus) (UniProt P60615)", "sequence (P60615 whole entry, looked up)": "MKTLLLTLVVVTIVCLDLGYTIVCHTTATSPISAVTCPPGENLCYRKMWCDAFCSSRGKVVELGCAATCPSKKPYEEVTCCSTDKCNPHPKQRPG", "assay": "compounds binding labelled alpha-BTX control protein – biochemical, small-molecule microarray, Alexa647 label, 635/667 nm fluorescence, artefact control for SMM control protein annotation, profiling panel (AID 1117)", "conditions": "alpha-BTX-A647 binding fluorescence, higher = more signal", "values": [{"smiles": "Cc1ccc(S[C@]2(C(=O)NCC(F)(F)F)CC(=O)N(Cc3cc(C(F)(F)F)cc(C(F)(F)F)c3)[C@@H]2c2ccc(CO)cc2)cc1", "composite z-score": -0.633}, {"smiles": "COCCOC(=O)N1C(=O)[C@@]2(c3ccccc31)[C@H](c1ccc(O)cc1)N1[C@H](c3ccccc3)[C@H](c3ccccc3)OC(=O)[C@H]1[C@@H]2C(=O)N1CCN(c2ncccn2)CC1", "composite z-score": 0.692}, {"smiles": "CCCCC(CC)C(O)C1C=CC2C(=O)N(c3ccccc3)C(=O)C2N1Nc1ccccc1F", "note": "(stereo not given)", "composite z-score": -0.176}, {"smiles": "COC(=O)C/C=C/C[C@]1(O)C(=O)N(C)c2ccccc21", "composite z-score": 0.766}, {"smiles": "COCCOC(=O)N1C(=O)[C@@]2(c3cc(C#CCCO)ccc31)[C@H](c1ccc(OCCO)cc1)N1[C@H](c3ccccc3)[C@H](c3ccccc3)OC(=O)[C@H]1[C@@H]2C(=O)Nc1nc2ccccc2s1", "composite z-score": 1.96}, {"smiles": "CC(C)c1ccc(NN2C(C(O)c3ccc(F)cc3)C=CC3C(=O)N(c4ccccc4)C(=O)C32)cc1", "note": "(stereo not given)", "composite z-score": 1.39}, {"smiles": "O=C1[C@H]2C=C(I)[C@H](C[C@@H]2OCCOCCO)[C@@]12CO2", "composite z-score": -0.0432}, {"smiles": "COC(=O)[C@@]1(Cc2ccc(F)cc2)[C@H]2c3cc(C(=O)N4CCCC4)n(CCc4c[nH]c5ccccc45)c3C[C@H]2CN1C(=O)c1ccccc1", "composite z-score": 1.89}, {"smiles": "O=C1OCCC/C=C\\[C@H]2OC34C=CCN(c5ccc6ccccc6c5)C(=O)[C@H]3N(CCO)C(=O)[C@@H]4C12", "note": "(stereo not given in full)", "composite z-score": -1.95}, {"smiles": "Cc1ccc(S[C@]2(C(=O)O)CC(=O)N(C3CCCCC3)[C@@H]2c2ccc(CO)cc2I)cc1", "composite z-score": 0.763}, {"smiles": "CCCCC(CC)C(O)C1C=CC2C(=O)N(C)C(=O)C2N1Nc1ccccc1", "note": "(stereo not given)", "composite z-score": 1.34}, {"smiles": "N#Cc1ccc(NN2C(C(O)c3ccc(Br)cc3)C=CC3C(=O)N(c4ccccc4)C(=O)C32)cc1", "note": "(stereo not given)", "composite z-score": 2.36}, {"smiles": "Oc1ccc2cc[n+](Cc3cc4c(cc3Br)OCO4)cc2c1", "composite z-score": -0.791}, {"smiles": "Cc1cc(C)c(C(O)C2C=CC3C(=O)N(c4ccccc4)C(=O)C3N2Nc2ccccc2F)c(C)c1", "note": "(stereo not given)", "composite z-score": 0.505}, {"smiles": "COCCOC(=O)N1C(=O)[C@@]2(c3cc(C#CC4=CCCCC4)ccc31)[C@H](C(=O)Nc1nc3ccccc3s1)[C@H]1C(=O)O[C@H](c3ccccc3)[C@H](c3ccccc3)N1[C@@H]2c1ccc(O)cc1", "composite z-score": 0.42}, {"smiles": "COc1ccc([Si](C)(C)[C@H]2[C@H](CC(=O)N(CCO)Cc3ccccc3)O[C@@]3(C(=O)N(C)c4c(Br)cc(C)cc43)[C@@H]2C)cc1", "composite z-score": 0.572}, {"smiles": "O=C(c1ccccc1)N1C(=O)[C@]2(Cc3ccccc31)N=C(c1ccc(OCCCO)cc1)O[C@@H]2c1ccccc1", "composite z-score": 1.46}, {"smiles": "COc1ccc(CCNC(=O)[C@@]2(c3ccc([N+](=O)[O-])cc3)CC(=O)N(C3CCCCC3)[C@@H]2c2ccc(CO)cc2)cc1", "composite z-score": 0.823}, {"smiles": "O=C(NCCN1CCOCC1)[C@@H]1c2ccccc2C(=O)N(Cc2ccccc2Cl)[C@H]1c1ccc(CO)cc1", "composite z-score": 0.27}, {"smiles": "CS(=O)(=O)CCOC(=O)C1=CC(c2ccc(CO)cc2)=CC(C2CC2)N(Cc2sc3ccccc3c2Cl)C=C1C(=O)OCCS(C)(=O)=O", "note": "(stereo not given)", "composite z-score": 1.89}, {"smiles": "CC1=C2[C@@H](CCc3ccccc3)OB(O)C[C@@H]2[C@@H]2C(=O)N(C)C(=O)[C@@H]2C1", "composite z-score": 0.769}, {"smiles": "CN1C2C=C(CCCO)C(C3C(=O)N(C(N)=O)C(=O)C32)C1C1CC1", "note": "(stereo not given)", "composite z-score": 0.0218}, {"smiles": "NCCCCCCNC(=O)[C@@H]1C[C@@H]2C(=O)N[C@@H](CCCCN)C(=O)N2[C@@H]1c1ccc(O)cc1", "composite z-score": -1.03}, {"smiles": "CC1CC/C=C\\[C@H]2OC34C=CCN(C(C)(C)C)C(=O)[C@H]3N(CCCCCO)C(=O)[C@@H]4C2C(=O)O1", "note": "(stereo not given in full)", "composite z-score": -1.25}, {"smiles": "Cc1ccc(F)cc1S(=O)(=O)N[C@@H]1CCN(Cc2ccc(Br)cc2)C1", "composite z-score": 0.322}, {"smiles": "COC(=O)[C@@]1(Cc2ccc(OC)cc2)[C@H]2c3cc(C(=O)N4CCCC4)n(CCO)c3C[C@H]2CN1C(=O)c1ccccc1", "composite z-score": 0.365}, {"smiles": "CCOC(=O)C[C@H]1[C@H](OC(=O)c2ccccc2-c2ccccc2)[C@@H](NC(=O)c2ccc3ccccc3c2)c2cc(OCCCO)ccc2N1C(=O)c1ccccc1", "composite z-score": 0.789}, {"smiles": "CCCC1(C(=O)OC)C=C2C(=C(C)C(=O)C2C)CN1", "note": "(stereo not given)", "composite z-score": -0.14}, {"smiles": "O=C1C2C=CC(C(O)C3CC=CCC3)N(Nc3ccccc3)C2C(=O)N1c1ccccc1", "note": "(stereo not given)", "composite z-score": 1.78}, {"smiles": "CC(C)N1C(=O)C[C@@](C(=O)NC2CC2)(c2ccc([N+](=O)[O-])cc2)[C@H]1c1ccc(CO)cc1", "composite z-score": 0.181}, {"smiles": "C=C(C(=O)CC[C@H](OC(=O)c1ccccc1-c1ccccc1C(=O)O)c1cccc(OCCO)c1)C(C)C", "composite z-score": 0.436}, {"smiles": "COC(=O)c1c(CC[C@@H](CO)NC(=O)N[C@@H](C)Cn2cc(-c3ccccn3)nn2)oc(C(C)=O)c1C(=O)OC", "composite z-score": -0.715}, {"smiles": "COCC(=C=CC[C@H](O)c1ccc(CO)o1)CCO", "composite z-score": 0.818}, {"smiles": "COCC(=C=CC[C@H](O)c1ccc(OCCO)cc1)CCO", "composite z-score": -0.829}, {"smiles": "COc1cc(NN2C(C(O)c3ccco3)C=CC3C(=O)N(C)C(=O)C32)cc(OC)c1OC", "note": "(stereo not given)", "composite z-score": 0.509}]}]}
